We go through 54 compounds from PubChem BioAssay AID588342 (National Center for Advancing Translational Sciences (NCATS), 2011).

Hit rate of the full screen: of about 360,000 compounds, about 25,000 (6.9%) were called active. Roughly 9% stayed inconclusive and do not appear here. Only a selection was taken, and actives are over-represented in it overall. Values without a mark were called inactive. The call rests on the fitted dose curve; in most records, active means well fitted inhibition curve with a large enough effect; inconclusive means small, poorly fitted or top-dose-only effect; inactive means flat fitted curve, though single readings scatter.
Potency means the concentration at half of the fitted maximal effect.

Chain of Luciferin 4-monooxygenase (Photinus pyralis) (P08659 whole entry, looked up): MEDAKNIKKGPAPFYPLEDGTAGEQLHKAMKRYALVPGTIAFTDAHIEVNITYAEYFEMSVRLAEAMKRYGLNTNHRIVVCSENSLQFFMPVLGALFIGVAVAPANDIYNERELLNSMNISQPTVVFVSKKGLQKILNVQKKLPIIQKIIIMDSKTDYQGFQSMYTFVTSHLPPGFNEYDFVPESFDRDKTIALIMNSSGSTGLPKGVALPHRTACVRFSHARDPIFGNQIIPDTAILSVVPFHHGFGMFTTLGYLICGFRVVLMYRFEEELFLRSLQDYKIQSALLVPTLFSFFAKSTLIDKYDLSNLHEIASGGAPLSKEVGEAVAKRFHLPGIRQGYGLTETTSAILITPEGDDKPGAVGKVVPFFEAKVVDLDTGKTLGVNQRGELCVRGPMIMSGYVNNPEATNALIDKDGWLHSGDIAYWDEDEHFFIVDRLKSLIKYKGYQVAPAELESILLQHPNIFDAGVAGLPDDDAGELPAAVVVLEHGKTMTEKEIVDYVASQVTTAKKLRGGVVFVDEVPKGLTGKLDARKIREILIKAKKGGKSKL

The test has as its target Luciferin 4-monooxygenase (Photinus pyralis) (UniProt P08659). The test can be described thus: qHTS profiling assay for firefly luciferase inhibitor/activator using purifed enzyme and Km concentrations of substrates (counterscreen for miR-21 project). Further: nearly all actives have a fitted effect of over 55% in size.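 On activity change, negative = inhibition: plate controls were vehicle for no effect and reference inhibitor for full effect.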 To be noted: purified FLuc, luminescence inhibition; series mostly up to 57.5 µM; activity change, negative = inhibition: at the top concentration. Put shortly: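 Biochemical qHTS of compounds, final roughly 60 µM downward over six points, against 10 nM purified firefly luciferase using Km concentrations of substrates (10 uM D-luciferin, 10 uM ATP) in Tris acetate pH 7.5 buffer; luminescence output.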
(In general: qHTS replaces the single test concentration by a dilution series.)
As to `CCOc1ccc(CNC(=O)C2CCCN(S(=O)(=O)N(CC)c3ccc(OCC)cc3)C2)cc1` (centres undefined), the “activity change, negative = inhibition” value is -14.8%.

`Cc1cc2c(cc3c(SCc4nc(-c5ccccc5)oc4C)nnc(C)n32)o1`: the “activity change, negative = inhibition” value is -1.75%.

With `COc1ccc(NC(=O)CSc2nc(N)c(-c3ccccc3)c(=O)[nH]2)cc1`, the “activity change, negative = inhibition” value was 8.54%.

With `Cc1ccc(NC(=O)c2nc(S(=O)(=O)Cc3cccc(C)c3)ncc2Cl)cc1`, the “activity change, negative = inhibition” value was -18.8%.

Consider `CC(CCCc1ccccc1)NC(=O)c1nn(-c2ccc(Cl)cc2)nc1CO` (centres undefined), for which the “activity change, negative = inhibition” value was 1.51%.

`O=C1C=C(c2cccc(Cl)c2)C[C@@H](c2ccc(F)cc2)C1`: the “activity change, negative = inhibition” value is -4.42%.

In the case of `N#C/C(=C1/CCCN1)c1ccccn1`, the “activity change, negative = inhibition” value was 0.552%.

As for `C/C(N)=C(/C#N)C(=O)COC(=O)C1CCN(C(=O)c2ccc(Cl)cc2)CC1`, the “activity change, negative = inhibition” value was -1.2%.

For `Cc1ccc(Cl)c(NC(=O)CN2CCN(C=O)CC2)c1`, the “activity change, negative = inhibition” value is -0.796%.

For the compound `Cc1c(Cl)cnc(NC(=O)COC(=O)c2ccc(S(=O)(=O)NCc3ccco3)cc2)c1Cl`, the “activity change, negative = inhibition” value was -2.56%.

As to `CCOC(=O)c1c(C)[nH]c(C(=O)OCC(=O)N2CCCC2=O)c1C`, the Potency is 12 µM (active).

For the compound `CC(C)Cn1c(-c2ccc(S(=O)(=O)N3CCOCC3)cc2)csc1=Nc1cc(Cl)ccc1Cl`, the “activity change, negative = inhibition” value is 2.36%.

Regarding `O=C1CC(c2nnc(Cc3ccc(Cl)cc3)o2)CN1c1ccccc1` (centres undefined), the “activity change, negative = inhibition” value was -8.02%.

For `Cc1cccc(-n2ncc(C(=O)N3CCN(c4ccc(Cl)cc4)CC3)c2C2CCN(C(=O)OC(C)(C)C)CC2)c1`, the “activity change, negative = inhibition” value is 6.74%.

In the case of `CN(C)S(=O)(=O)c1cc(C(=O)Nc2ccn(C)n2)c(Cl)cc1Cl`, the “activity change, negative = inhibition” value was 3%.

As for `CCCOC(=O)c1ccc(N2C(=O)c3ccccc3C2=O)cc1`, the “activity change, negative = inhibition” value is -13%.

For the compound `O=C(Nc1cccc(Cl)c1)Nc1ccccc1NS(=O)(=O)c1cccs1`, the Potency is 16.9 µM (active).

Take `CCCCN1Cc2c(nc3cc(-c4ccccc4)[nH]n3c2=O)C1=O`: the Potency was 19 µM (active).

As to `Cc1ccccc1NC(=O)CN1C(=O)C(C)(C)c2ccccc21`, the “activity change, negative = inhibition” value was -0.294%.

Turning to `Cc1nn(Cc2ccc(Cl)cc2)c(Cl)c1/C=N/NC(=O)CNc1ccccc1F`, the “activity change, negative = inhibition” value was 0.928%.

For `COc1ccc(NS(=O)(=O)c2ccc(C)c(C(=O)NNC(=O)c3csc(N4CCOCC4)n3)c2)cc1`, the “activity change, negative = inhibition” value was -19.7%.

In the case of `O=C(Nc1cc2ccccc2oc1=O)C1CCCCC1`, the Potency was 2.39 µM (active).

For `Cc1ccc(NC(=O)NC2CCCCC2)cc1S(=O)(=O)N1CCOCC1`, the “activity change, negative = inhibition” value is -17%.

With `CC(=O)NC12CC3CC(C1)CC(C(=O)N1CCN(C(=O)c4ccco4)CC1)(C3)C2`, the “activity change, negative = inhibition” value was 7.4%.

With `c1cnc(N2CCN(c3ccc4ccccc4n3)CC2)nc1`, the Potency was 5.36 µM (active).

As for `CC(=O)NC(Cc1c[nH]c2ccccc12)C(=O)O` (centres undefined), the “activity change, negative = inhibition” value was 5.21%.

Consider `COc1ccc(-c2c(C)c3ccc(O)c(CN4CCN(C)CC4)c3oc2=O)cc1OC`, for which the “activity change, negative = inhibition” value was -5.07%.

With `Cc1ccc(-c2cn(S(=O)(=O)c3cccc([N+](=O)[O-])c3)nc2N)cc1`, the “activity change, negative = inhibition” value was 0.0034%.

As to `CC(C)c1ccc(S(=O)(=O)N2CCC3(CC2)OCCO3)cc1`, the “activity change, negative = inhibition” value is 0.935%.

Regarding `C=CCc1cccc2cc(C(=O)Nc3ccc(NC(C)=O)cc3)c(=O)oc12`, the “activity change, negative = inhibition” value is 1.63%.

For `Nc1ccc(-c2sc(N)nc2-c2ccccc2)cc1`, the “activity change, negative = inhibition” value was -1.44%.

Regarding `COc1ccccc1CNC(=O)Cn1nc(C)c2nn(-c3ccc(Cl)cc3)c(C)c2c1=O`, the “activity change, negative = inhibition” value was -10.1%.

Consider `O=C1COc2ccc(C(=O)CSc3ccc(Br)cc3)cc2N1`, for which the “activity change, negative = inhibition” value is -18.2%.

As to `CCN(CC(=O)Nc1ccc(OC)cc1)C(=O)CSCc1ccc(C)cc1`, the “activity change, negative = inhibition” value is -1.05%.

In the case of `CCOC(=O)[C@H]1[C@H]2COc3ccc(C)cc3[C@@H]2N2C(=O)CN(Cc3ccc(F)cc3)C(=O)[C@@]12C`, the “activity change, negative = inhibition” value is 0.429%.

Consider `Cc1cc(OC(=O)c2ccccc2Cl)ccc1N1C(=O)CCC1=O`, for which the Potency was 5.36 µM (active).

As to `CCC(=O)Nc1cccc(-c2nc3cc(C)ccc3o2)c1`, the Potency is 2.69 µM (active).

`COc1ccc(CNC(=O)c2ccc(NS(=O)(=O)c3ccc4[nH]c(=O)[nH]c4c3)cc2)cc1OC`: the “activity change, negative = inhibition” value was 0.241%.

Turning to `CCOc1ccc(-c2nnn(CC(=O)N3CCN(c4ccc(OC)cc4)CC3)n2)cc1OCC`, the “activity change, negative = inhibition” value was 1.79%.

Turning to `O=C(CSc1ccc(-c2ccc(Br)cc2)nn1)NCC1CCCO1` (centres undefined), the Potency is 15.1 µM (active).

Turning to `Cn1ccc2cc(S(=O)(=O)N3CCCC(C(=O)NCc4ccccc4F)C3)ccc21` (centres undefined), the “activity change, negative = inhibition” value was -5.38%.

Turning to `COC(=O)CNC(=O)c1cc(-c2ccncc2)nc2ccccc12`, the “activity change, negative = inhibition” value is -2.72%.

In the case of `N#Cc1nc(Cc2cccc3ccccc23)oc1NCc1ccc2c(c1)OCO2`, the “activity change, negative = inhibition” value is 5.05%.

As to `CC1=CC2=NC(=O)/C(=C/c3coc4ccccc4c3=O)C(=N)N2O1`, the “activity change, negative = inhibition” value was -16.2%.

In the case of `CCN(CC)c1ccc(C(=O)c2cnc(/N=C/N(C)C)s2)cc1`, the Potency is 16.9 µM (active).

`CS(=O)(=O)Nc1cccc(-c2cn3ccccc3n2)c1`: the Potency was 23.9 µM (active).

Regarding `COc1cc(OC)cc(-c2nc3nc(C)c(CCC(=O)Nc4ccccc4)c(C)n3n2)c1`, the “activity change, negative = inhibition” value is 1.43%.

For `CC(=O)NC1C(Oc2ccc(C)cc2)OC2COC(c3ccco3)OC2C1O` (centres undefined), the “activity change, negative = inhibition” value is 2.15%.

As for `COc1ccc(/C=N/NC(=O)CNC(=O)c2ccc(S(=O)(=O)N3CCCC3)cc2)c(OC)c1`, the “activity change, negative = inhibition” value was -9.97%.

As to `CC(C)c1cc(C(N)=O)c(NC(=O)c2cccc(COc3ccc(Br)cc3)c2)s1`, the Potency is 19 µM (active).

For the compound `Cc1cc(=O)[nH]c(N/N=C/c2c(C)nn(-c3ccccc3Cl)c2Cl)n1`, the Potency was 21.3 µM (active).

As for `COc1ccccc1C(=O)NNC(=O)c1ccc(NC(=O)c2ccccc2)cc1`, the “activity change, negative = inhibition” value was -14%.

On to `Cc1ccc(Cn2ccc(NC(=O)C3C4CCC(C4)C3C(=O)O)n2)cc1` (centres undefined), for which the “activity change, negative = inhibition” value was -2.09%.

`COC(=O)C1(C)NC(c2ccc(F)cc2)C2C(=O)N(c3ccccc3)C(=O)C21` (centres undefined): the “activity change, negative = inhibition” value is -0.999%.
